From PubChem
Rows were chosen to be rich in hits. Some 11% of all compounds tested hit in one or more screens of this group.
HCV inhibitor = inhibitors of hepatitis C virus infection | Huh7.5.1 HCVcc-Cre infection, luciferase reporter, 44 h | Potency, µM (top dose mostly 41.8 µM), hits mostly inhibitors | hit rate 3.4% among 340,000
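Reporter virus HCVcc-Cre (~0.5 moi) infects cells exposed to compound; seeding density 1,000 cells/well with 4 h settling beforehand. Luminescence, 15 sec read, taken 44 h post-infection following a 15 min RT substrate incubation.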
AMA1-RON2 inh = AMA1-RON2 (P. falciparum) interaction inhibition | AlphaScreen AMA1-biotinylated RON2 peptide binding | hit rate 0.2% among 360,000 | Potency, µM (series often up to 58.2 µM), usual class: inhibitors; further: nearly all actives have a fitted effect of over 45% in size
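AMA1 (3D7) with his tag at 25 nM final met compounds first, then biotinylated RON2 peptide at 25 nM; detection used donor plus acceptor beads, 10 µg/mL apiece, read by AlphaScreen after 30 min at room temperature.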
Pf growth 48h = inhibits P. falciparum growth in the first generation, 48 h; Potency, µM (top dose mostly 28.7 µM), hits mostly inhibitors; hit rate 5.9% among 310,000; P. falciparum luciferase growth in erythrocytes, 48 h; AID 504832
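Luciferase-expressing P. falciparum in infected erythrocytes (2% hematocrit, 0.1% parasitemia final) in RPMI 1640/0.5% Albumax were exposed to compound for 48 hours at 37 C, 5% CO2; growth read as luminescence.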
Pf growth 96h = P. falciparum growth inhibition at 96 hour, primary screen for plastid delayed-death inhibitors | P. falciparum luciferase reporter growth, 96 h | Potency, µM (highest dose often 28.7 µM), usual class: inhibitors | hit rate 6.9% among 320,000 | AID 504834
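96 h incubation, 37 C, 5% CO2, of luciferase-reporter P. falciparum-infected RBCs (2% hematocrit, 0.05% parasitemia final) with test compounds; endpoint luminescence.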
Hits are given with their value; 0 = inactive; ? = inconclusive; - = not tested or not shown; ! = not confirmed by another sample; [ ] = remark or other dose. The call rests on the fitted dose curve; in most records, active means well fitted curve in the direction sought with a large enough effect; inconclusive means small, poorly fitted or top-dose-only effect, or another doubt; inactive means no such curve, though single readings can be large; an effect the other way counts as inactive or inconclusive.

SMILES	HCV inhibitor	AMA1-RON2 inh	Pf growth 48h	Pf growth 96h
COc1ccccc1NC(=S)N(Cc1ccco1)Cc1cc2cc(C)ccc2[nH]c1=O	?	0	12µM	?
CCC1CCC(NC(=O)Nc2cccc(OC)c2)CC1 (stereo unspecified)	0	0	0	0
COc1cc(OC)cc(C(=O)NNC(=O)CCC(=O)c2cc(C)sc2C)c1	0	0[11.6 µM]	-	-
COc1ccc(S(=O)(=O)N2CCN(CC(O)COc3ccc(CC#N)cc3)CC2)cc1OC (stereo unspecified)	0	0	0	?
C=CCN1C[C@@H](C)N(C(c2ccc(C(=O)N(CC)CC)cc2)c2cccc(OC)c2)C[C@@H]1C (stereo partly specified)	0	0	1.7µM	0
CN(CC(O)COc1c(F)cc(Br)cc1F)C1CCCCC1 (stereo unspecified)	0	0	9.28µM	0
CCn1c(Cc2ccccc2)nnc1SCC(=O)N1CCCC1=O	-	0	0	0
CCN(CC(=O)Nc1c(F)cccc1F)C(=O)CCCN1C(=O)c2cccc3cccc(c23)C1=O	-	0	-	-
CC1CCCCC1NC(=O)COC(=O)COc1ccccc1F (stereo unspecified)	0	0	-	-
Nc1ccc(C(=O)N/N=C/c2cn(Cc3cccc(F)c3)c3ccccc23)cc1	?	0	0	0
CCCC(=O)N1CCN(c2ccc(NC(=O)c3ccc(Br)o3)cc2)CC1	0	0	0	-
Cc1c(C)c2ccc(OCC(=O)Nc3cccnc3)cc2oc1=O	?	0	0	0
Cc1oc(-c2ccc(Cl)cc2)nc1CS(=O)CC(=O)NCCCN1CCOCC1 (stereo unspecified)	0	0	0	?
O=C(CN1CCCCC1)Nc1ccc(Br)cc1[N+](=O)[O-]	?	?	0	0
Nc1cc(F)ccc1N1CCCCCC1	?	0	1.04µM	0
CCc1ccc(NC(=O)CSc2nnc(Cc3cccn3C)n2-c2ccc(F)cc2)cc1	0	0	10µM	2.3µM
N#CCC(CNc1ncc(C(F)(F)F)cc1Cl)OC(=O)c1ccc(Cl)cc1Cl (stereo unspecified)	0	0	2.9µM	2.3µM
CCC(=O)Nc1ccc(N2CCN(Cc3ccccc3F)CC2)cc1	0	0	?	9.3µM
c1ccc(-c2nc(NCCCn3ccnc3)c3oc4ccccc4c3n2)cc1	?	0	3.3µM	2.3µM
Nc1c(C(O)(C(F)(F)F)C(F)(F)F)cc(C(O)(C(F)(F)F)C(F)(F)F)c2ccccc12	?	0	9.3µM	?
O=C1C2CC=CCC2C(=O)N1c1ccc(NCCc2ccc(O)cc2)c([N+](=O)[O-])c1 (stereo unspecified)	13µM	?	0	?
Cc1ccc(Cl)cc1N1CCN(C(=O)COc2ccc(S(=O)(=O)NC(C)C)cc2)CC1	10µM	0	-	?
CCN1CCN(C(=O)c2cc(COc3ccc(F)c(F)c3)on2)[C@@H](C)C1=O	-	0	-	-
CCN(CC)C(=O)C(=O)c1cccn1-c1ccccc1C#N	0	0	0	-
CCNc1nc(NC(C)C)nc(OCC)n1	0	0	-	?
SMILES	HCV inhibitor	AMA1-RON2 inh	Pf growth 48h	Pf growth 96h
CC(C)Nc1nc(NC(N)=S)nc(NC(C)(C)C)n1	0	0	0	0
CCN1CCN(c2ccc(S(=O)(=O)N3CCCCC3)cc2NC(=O)Cc2ccc(OC)cc2)CC1	0	0	9.28µM	5.86µM
CC(C)(C)c1cc(NS(=O)(=O)c2ccc(Br)s2)no1	0	0	0	0
CCOC(=O)c1sc(NC(=O)c2cccnc2)c(C#N)c1C	0	0	0	?
COc1ccc(CCNC(=O)CCc2ccsc2)cc1OC	0	0	0	0
Cc1noc(C)c1S(=O)(=O)N1CCCC1C(=O)O (stereo unspecified)	0	0	0	0
Cc1c(NC(=O)C(C)OC(=O)CCc2c[nH]c3ccccc23)c(=O)n(-c2ccccc2)n1C (stereo unspecified)	0	0	?	0
CCN(CC)C(=O)CSc1nc2c(sc(=S)n2Cc2ccco2)c(=O)n1-c1ccccc1	0	0	?	7.4µM
O=C(CN1C(=O)/C(=C/c2ccc(C(F)(F)F)cc2)Sc2ccccc21)NCCCN1CCOCC1	11µM	0	0	0
O=C(Nc1nc2c(s1)CCCC2)c1cccc(S(=O)(=O)N2CCCc3ccccc32)c1	?	0	9.3µM	?
COC(=O)N/N=C/c1cc(N=Nc2ccccc2Cl)ccc1O	?	0	?	7.4µM
CCN(CC)c1ccc(NC(=O)CN2CCN(CC(=O)Nc3ccccc3F)CC2)cc1	0	0	12µM	0
CN1/C(=C\C=Nc2ccc3ccccc3c2)C(C)(C)c2ccccc21	-	-	0	0
CC(=O)O[C@H]1C(=O)[C@@]2(C)C([C@H](OC(=O)c3ccccc3)[C@]3(O)C[C@H](OC(=O)[C@H](O)[C@@H](NC(=O)c4ccccc4)c4ccccc4)C(C)=C1C3(C)C)[C@]1(OC(C)=O)CO[C@@H]1C[C@H]2O (stereo partly specified)	?	0	?	?
CC1(Cc2ccc(Cl)cc2)C(=O)Nc2c(Cl)ccc(Cl)c21 (stereo unspecified)	-	0	-	-
CC(C)OC(=O)c1c(N)n(CCCN2CCOCC2)c2nc3ccccc3nc12	0	0	-	?
COc1cccc(=O)c2c(C)n(C)c(C)c12	?	?	0	0
CCCCCCCNC(=O)C1(CC2CC(c3ccc(Cl)cc3)=NO2)CCN(C(=O)C2CCCC2)CC1 (stereo unspecified)	0	0	0	9.3µM
COc1ccc(-c2noc(CSc3nc(N)cc(=O)[nH]3)n2)cc1	25.1µM	0	0	0
CC1(C)SC(=S)N(/N=C/c2ccccc2O)C1N(O)C(=O)Nc1ccccc1 (stereo unspecified)	11µM	0	0	0
Cc1ccc(Cl)cc1N1CCN(C(=O)c2noc(C(C)C)c2[N+](=O)[O-])CC1	3.55µM	0	?	?
Cc1nc2ccc(NC(=O)c3cc(S(=O)(=O)N4CCOCC4)ccc3C)cc2s1	?	0	-	9.3µM
COc1ccc(-n2c(Cc3cccn3C)nnc2SCC(=O)Nc2cccc(Cl)c2)cc1	0	0	?	?
COc1ccc(C(=O)N=c2sc3c(C)ccc(OC)c3n2C)cc1	?	0	0	0
COc1c(F)c(F)c(C(=O)Nc2ccc(NC(=O)Cc3ccccc3)cc2)c(F)c1F	0	0	0	0
SMILES	HCV inhibitor	AMA1-RON2 inh	Pf growth 48h	Pf growth 96h
CC1(C)Nc2ccc(O)cc2-c2c1ssc2=S	?	?	?	8.3µM
O=C(NCCc1ccc(Cl)cc1)Nc1ccc(Cl)cc1	0	0	0	0
CN1/C(=C\C=O)C(C)(C)c2ccccc21	0	0	0	0
Cc1ccc(C)c(C(=O)OCC(=O)Nc2cccc(S(=O)(=O)N3CCCCC3)c2)c1	10µM	0	10.4µM	10.4µM
COc1ccc(Cc2nccc3cc(OC)c(OC)cc23)cc1OC	3.2µM!	0	?	?
O=C(NCCc1csc(-c2ccc(Cl)cc2)n1)c1ccco1	11µM	0	0	0
CCNc1nc(NC(C)C)nc(NC(C)(C)C)n1	?	0	3.3µM	?
